Results published in article PMC4336329 (PLoS ONE, 2015).
The campaign covered roughly 310,000 compounds. About 14,000 (4.5%) showed an effect of 50% or more. The effect is printed as a negative number. This is one part of a sample in which strong results are shown more often than they occur. Where a SMILES comes first, the peptide text is derived from it.

molecular target: human ether-à-go-go-related gene (hERG) potassium channel (human, UniProt Q12809); experiment: primary screen, population patch clamp on CHO cells stably expressing hERG; higher = less effect of the substance
Sequence (Q12809 whole entry, looked up): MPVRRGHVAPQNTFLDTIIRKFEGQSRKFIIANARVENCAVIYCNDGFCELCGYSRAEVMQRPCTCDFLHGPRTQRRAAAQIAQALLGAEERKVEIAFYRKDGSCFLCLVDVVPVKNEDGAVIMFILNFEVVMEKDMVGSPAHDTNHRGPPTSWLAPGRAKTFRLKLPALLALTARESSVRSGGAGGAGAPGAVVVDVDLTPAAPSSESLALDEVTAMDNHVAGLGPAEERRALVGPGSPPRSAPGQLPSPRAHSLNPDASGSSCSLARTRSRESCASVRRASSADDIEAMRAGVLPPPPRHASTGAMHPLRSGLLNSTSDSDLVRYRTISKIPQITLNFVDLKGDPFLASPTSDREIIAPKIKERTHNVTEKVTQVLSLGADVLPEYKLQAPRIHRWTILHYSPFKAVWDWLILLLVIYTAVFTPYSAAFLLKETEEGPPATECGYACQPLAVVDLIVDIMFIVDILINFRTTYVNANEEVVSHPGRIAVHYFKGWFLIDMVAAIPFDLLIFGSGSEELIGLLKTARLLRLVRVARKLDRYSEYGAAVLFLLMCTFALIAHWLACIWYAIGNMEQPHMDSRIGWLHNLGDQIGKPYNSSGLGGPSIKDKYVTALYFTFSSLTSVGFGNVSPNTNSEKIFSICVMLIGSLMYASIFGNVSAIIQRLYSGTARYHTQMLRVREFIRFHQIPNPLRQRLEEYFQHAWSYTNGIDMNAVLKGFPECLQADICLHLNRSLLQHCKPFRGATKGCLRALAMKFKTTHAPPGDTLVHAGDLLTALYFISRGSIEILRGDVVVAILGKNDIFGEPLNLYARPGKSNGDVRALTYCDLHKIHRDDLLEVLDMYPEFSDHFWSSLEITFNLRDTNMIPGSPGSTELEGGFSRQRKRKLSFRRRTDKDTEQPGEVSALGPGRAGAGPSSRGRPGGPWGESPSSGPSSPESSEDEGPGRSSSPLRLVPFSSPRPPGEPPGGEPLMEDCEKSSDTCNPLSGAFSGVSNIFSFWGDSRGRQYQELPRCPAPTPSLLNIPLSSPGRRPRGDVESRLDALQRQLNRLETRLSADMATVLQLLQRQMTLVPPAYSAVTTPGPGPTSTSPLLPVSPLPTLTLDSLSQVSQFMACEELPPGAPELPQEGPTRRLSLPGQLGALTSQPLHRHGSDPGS
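Also: peak tail current of the secondary pulse compared with the same well before compound.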

Row | SMILES | hERG current change (%, negative = inhibition) at 10uM [%]
1 | COC(=O)c1sccc1NC(=O)c1csc2c1CCCC2 | -10.9
2 | CN(C(=O)/C=C/c1ccc2c(c1)OCO2)c1ccccc1 | -4.59
3 | C=CCNC(=O)/C(C#N)=C/c1c(C)nn(-c2ccccc2)c1Cl | -20
4 | CC(C)NC(=O)CSc1nnc(-c2ccc(C(C)(C)C)cc2)n1C | -7.38
5 | O=C(c1cccc(-n2cnnn2)c1)N1CCOCC1 | -8.49
6 | Cc1ccc2c(CC(=O)NCC3(N4CCOCC4)CCCCC3)coc2c1C | -25.5
7 | COc1ccc(CN2CCCC(CNC(=O)c3ccc(F)cc3)C2)cc1OC (stereo not drawn) | -70.6
8 | CC1CN(C(=O)CN2C(=O)c3ccccc3C2=O)CC(C)O1 (stereo not drawn) | 6.42
9 | Cc1cccc2c1Sc1ccccc1CC2=O | 0.0655
10 | Cc1ccc(S(=O)(=O)N(C)CC(=O)N2CCN(Cc3ccc4c(c3)OCO4)CC2)cc1 | -66.6
11 | CCOc1ccccc1C(=O)NC(C)c1ccc(-n2ccnc2)cc1 (stereo not drawn) | -57.5
12 | O=C(Cc1cccc(F)c1)N1CCCC(CO)(Cc2ccc(F)cc2F)C1 (stereo not drawn) | -9.84
13 | CCc1nc(Nc2ccccc2)c2nnn(Cc3ccccc3)c2n1 | 8.23
14 | COc1ccc(-c2cc(C(F)(F)F)n3ncc(C(=O)N(C)Cc4ccccc4)c3n2)cc1 | -17
15 | CCOc1ccc(CN(C(=O)c2oc3cc(C)ccc3c2C)C2CCS(=O)(=O)C2)cc1 (stereo not drawn) | -10
16 | COc1ccc(-c2csc(NC(=O)c3ccc(OCC(=O)N4CCOCC4)c(OC)c3)n2)cc1 | -48
17 | O=C(CCS(=O)(=O)c1ccc(Br)cc1)N1CCN(c2ccc(Cl)cc2)CC1 | -9.11
18 | COc1ccc(-c2cc(=Nc3ccc(C(=O)O)cc3)c3cc(C)ccc3o2)cc1 | 12.7
19 | CCC(C)(C)n1nnnc1C(c1cc2ccc(C)cc2[nH]c1=O)N(Cc1cccnc1)Cc1ccco1 (stereo not drawn) | -60.6
20 | O=[N+]([O-])c1cccnc1S(=O)(=O)c1ccccc1 | 15.9
21 | COc1ccc(CCNC(=O)C2CCCN2C(=O)Nc2ccc(F)cc2)cc1OC (stereo not drawn) | 16.5
22 | CN(C)S(=O)(=O)c1ccc(N2CCCC2)c(C(=O)Nc2ccccc2)c1 | -23.5
23 | O=C(Cc1ccsc1)NNC(=O)c1ccccc1O | 7.87
24 | Nc1nc(CN2CCN(c3ccccc3F)CC2)nc(Nc2ccc3c(c2)OCCO3)n1 | -74.4

Row | SMILES | hERG current change (%, negative = inhibition) at 10uM [%]
25 | COc1cc(C(=O)Nc2ccccc2N2CCOCC2)ccc1OCc1c(C)noc1C | -28.8
26 | CC(C)(C)n1cnc2cc(NCc3ccccc3O)ccc21 | -10.1
27 | C=CCn1cc(C(=O)NCC2CCCO2)c(=O)c2cc(S(=O)(=O)N3CCCCCC3)ccc21 (stereo not drawn) | -48.1
28 | Cc1ccc(S(=O)(=O)N2CCN(CCNC(=O)C(=O)NCc3ccccc3)CC2)cc1 | 5.65
29 | Cc1ccc(-n2nc3c(=O)n(CCCC(=O)NCc4ccc(F)cc4)nc(C)c3c2C)cc1 | -76.5
30 | O=C(Nc1nc2ccc(Cl)cc2s1)[C@@H]1CCCN1C(=O)c1cccs1 | 3.87
31 | O=C(O)c1ccccc1NC(c1ccccc1)c1ccc(Cl)cc1 (stereo not drawn) | 19.8
32 | CC(=O)Nc1ccc(C(=O)NNC(=O)c2cccc(C)c2)cc1 | -1.91
33 | Cc1ccc2nc(-c3ccncc3)cc(C(=O)Nc3ccc4c(c3)OCCO4)c2c1 | 3.46
34 | Cc1nc2ccc(S(=O)(=O)NCC(=O)N3CCc4ccccc4C3)cc2s1 | 0.862
35 | Br.CCN(CC)CCn1c(=N)n(CC(=O)c2ccc(Br)s2)c2ccccc21 | -76.9
36 | CC(C)CNC(=O)C(=O)NCC(c1ccc2c(c1)OCO2)N1CCOCC1 (stereo not drawn) | 6.81
37 | Cc1c(C(=O)NCc2ccc(S(N)(=O)=O)cc2)oc2ccc(Cl)cc12 | 10
38 | CCN(CC)C(=O)C(=O)c1cccn1-c1ccc(C#N)cc1 | -18.8
39 | O=C(c1ccc2c(c1)OCO2)C1CCCN(Cc2cn[nH]c2-c2ccccc2)C1 (stereo not drawn) | -72.2
40 | C=CCc1cc(OC)ccc1OCCN1CC(C)OC(C)C1.O=C(O)C(=O)O (stereo not drawn) | -9.85
41 | CCC(=O)Nc1ccc2c(c1)nc(CN1CCCCC1)n2C | 15
42 | CCN(CC)CCOc1nnc(-c2ccc(OC)cc2)c2ccccc12 | -65
43 | NCCSc1c(-c2ccccc2)[nH]c2ccccc12 | -12.1
44 | CC(=O)NC(Cc1ccccc1)C(=O)NC(Cc1ccccc1)C(=O)O (stereo not drawn) (Ac-Phe-Phe-OH; configuration not given here) | 10.4
45 | Cc1ccc(SC[C@H](Cc2ccccc2)N2CCN(CCc3ccccc3)CCC2=O)cc1 | -17.9
46 | CC(=O)Nc1cccc(C(=O)OCCCOc2ccc(F)cc2)c1 | 18.8
47 | Cc1ccccc1-n1c(C)cc(/C=N/Nc2ccc([N+](=O)[O-])cn2)c1C | 17.4
48 | CC1CN(c2ccc([N+](=O)[O-])cc2Cl)CCN1S(C)(=O)=O (stereo not drawn) | -47.2

Row | SMILES | hERG current change (%, negative = inhibition) at 10uM [%]
49 | CCCCCCn1nc(C(=O)N(CCOC)c2c(N)n(CCCC)c(=O)[nH]c2=O)c2ccccc2c1=O | -1.87
50 | Cc1c(NC(=O)OCCNC(=O)COc2ccc(Cl)cc2Cl)sc(=S)n1C | -5.51
51 | COc1cc(C(=O)N2CCN(c3ccccc3Cl)CC2)ccc1OCC(=O)N1CCOCC1 | -28.6
52 | CCn1ccnc1CN(C)C(=O)CCc1nnc(CCC2CCCCC2)o1 | -27.7
53 | C[C@@H](CN1C2=NC[C@H](Cc3ccc(O)cc3)N2C[C@H]1Cc1ccc(O)cc1)NC(=O)CCC1CCCCC1 | -10.3
54 | CCOC(=O)c1sc(-c2ccccc2)cc1NC(=O)CSc1nnnn1C | -1.13
55 | CCCCc1nc(SCC(=O)Nc2cccc(Cl)c2)n[nH]1 | -4.4
56 | CCOC(=O)N1CCC(=NNc2ccnc3cc(Cl)ccc23)CC1 | -32.5
57 | COc1ccc(NC(=O)Nc2cc(C)ccc2F)cc1 | 0.822
58 | O=C(CCc1nc2ccccc2c(=O)[nH]1)N1CCN(S(=O)(=O)c2ccccc2Br)CC1 | -51.3
59 | Cc1ccc2c(c1)c1c3n2CCN(CC(N)=O)C3CCC1 (stereo not drawn) | 25.6
60 | Cc1sc2ncnc(NCCCO)c2c1C | 5.08
61 | COc1ccc(S(=O)(=O)N2CCC(n3cnc4ccccc43)CC2)cc1 | -64.9
62 | COc1ccc2nc(SCc3cccc(C)c3)nc(C)c2c1 | -10.9
63 | C/C(=N\NC(=O)C1(C)CC1(Br)Br)c1ccc(NC(=O)C2CCC2)cc1 (stereo not drawn) | 7.51
64 | Cc1ccc(C(=O)N2CCN(C)CC2)cc1S(=O)(=O)N1CCCCCC1 | -25.9
65 | CCSc1nnc(NC(=O)Cc2cc(OC)c(OC)c(OC)c2)s1 | 8.27
66 | COC(=O)c1c(C)oc2c1cc(NS(=O)(=O)c1ccc(C(=O)O)cc1)c1ccccc12 | 7.86
67 | CC1(C)CCCC2=C1CC1C(=O)N(Cc3cccnc3)C(=O)C1C2 (stereo not drawn) | -5.71
68 | O=C(c1ccc(Cl)cc1Cl)N1CCC(c2nc3c(nnn3Cc3ccco3)c(=O)[nH]2)CC1 | -69
69 | CC(=O)[C@@H]1[C@@H](C)N(Cc2ccccc2)C(=O)N[C@H]1c1ccccc1 | 10.4
70 | Cc1cccc(-c2nnc(SCC3CNC(=O)O3)n2-c2ccc(Cl)cc2)c1 (stereo not drawn) | -40.3
71 | Cc1ccccc1-c1ccc(Nc2ccc(N3CCOCC3)cc2)nn1 | -76
72 | COc1ccc(OC)c2sc(N(CCN(C)C)C(=O)c3ccc4ccccc4c3)nc12.Cl | -11.3

Row | SMILES | hERG current change (%, negative = inhibition) at 10uM [%]
73 | O=C(O)c1ccc(/C=N/Nc2ncc(C(F)(F)F)cc2Cl)cc1 | 3.54
74 | NC(=O)C1(N2CCCCC2)CCN(C2CC(=O)N(Cc3cccs3)C2=O)CC1 (stereo not drawn) | 6.12
75 | CCc1ccccc1NC(=S)N(CCc1ccncc1)C(C)C | -29.6
76 | Cc1sc2ncnc(NCc3cccnc3)c2c1C | -55
77 | O=C(CN1CCN(C(=O)C2CCCO2)CC1)Nc1ccc(Cl)c(Cl)c1 (stereo not drawn) | -22.5
78 | CCn1c(/C=C/N(C(C)=O)c2ccccc2)[n+](CC)c2ccc(Cl)cc21.[I-] | 2.3
79 | O=C(CSc1nc2c(c(=O)n1-c1ccc(F)cc1)SCC2)NCC1CCCO1 (stereo not drawn) | -2.45
80 | Cl.O.O=C(c1ccc(F)cc1)C1CCN(CCn2c(=S)[nH]c3ccccc3c2=O)CC1 | -68.9
81 | CCN(CC(=O)NCc1cccs1)S(=O)(=O)c1ccc(F)cc1 | -85
82 | COC(=O)C1=C(C)N(Cc2ccccc2)C(=NCCCCO)N[C@H]1c1ccccc1 | -53.2
83 | CC(C)Cc1nnc(NC(=O)CCC(=O)N2CCN(c3ccccc3)CC2)s1 | 13.2
84 | CCC[C@@H](CNC)NC[C@H](Cc1ccccc1)NCCCCc1ccccc1 | -6.02
85 | CCCCN1C(=O)c2ccc(C(=O)Nc3cccc(C)c3C)cc2C1=O | 17.2
86 | C=CCn1c(SCC(=O)N2CCN(CCO)CC2)nc2sc3c(c2c1=O)CCC3 | -20.9
87 | COc1ccc(C(=O)CSc2nnc(-c3cccnc3)n2Cc2ccco2)cc1 | -42.9
88 | CCn1nc(NC(=O)c2ccco2)c2cc3ccccc3nc21 | -0.887
89 | CCOC(=O)COc1ccc(S(=O)(=O)Nc2ccc3c(c2)OCCO3)cc1 | -3.24
90 | Cc1cccc(Cn2ccc(NC(=O)c3ccc4c(c3)OCO4)n2)c1 | -34.3
91 | CC1(C)CC2CC(C)(CN2C(=O)c2ccccc2)C1 (stereo not drawn) | 8.08
92 | COc1ccc(C(=O)NC2CCN(CC(=O)NC3CCCCC3)CC2)cc1 | -17.3
93 | c1ccc(N2CCN(c3nc(-c4cccs4)nc4ccccc34)CC2)cc1 | -8.84
